Inconclusive results are not listed. The source made the active and inactive calls. Unless noted, calls follow the shape of the dose curve; as a rule, active = well fitted curve in the direction sought with a large enough effect; inconclusive = small, poorly fitted or top-dose-only effect, or another doubt; inactive = no such curve, though single readings can be large; an effect the other way counts as inactive or inconclusive.
What was measured:
[1] = qHTS Assay for Identification of Small Molecule Antagonists for NFkB Signaling Pathway. (AID 624479; calls by dose curve;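 also: pathway stimulated with TNF alpha; potency is read from the fitted curve at half-maximal effect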)
[2] = Cell Proliferation Assay against the TMD8 Cell Line (AID 651645); settings: TMD8 DLBCL cell line proliferation/viability; at 46.1 µM (top of the series);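 also: cells exposed to compound for 48 h before reading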
Outline: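 TMD8 cells, 500/well in RPMI with 5% FBS, dosed immediately and grown 48 h at 37 C, 5% CO2. CellTiter-Glo luminescence normalised to DMSO 100% and 9.2 uM bortezomib (final) 0%.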

[3] = Cell Proliferation Assay against the HBL1 Cell Line (AID 651646); settings: HBL1 DLBCL cells; at 46.1 µM (top of the series);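 also: cells exposed to compound for 48 h before reading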
Outline: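 500 log-phase HBL1 cells per well in phenol red-free RPMI with 5% FBS were treated with compounds for 48 h at 37 °C, 5% CO2. Viability was read by CellTiter-Glo luminescence, normalized to DMSO (100%) and 9.2 uM bortezomib final (0%).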

[4] = target: Tyrosine-protein kinase Yes (Homo sapiens) (UniProt P07947); assay: qHTS for small molecule inhibitors of Yes1 kinase: Primary Screen (AID 686947);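 also: plate controls were DMSO with enzyme for no effect and no-enzyme DMSO wells for full effect; nearly all actives have a fitted effect of over 60% in size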
Sequence of Tyrosine-protein kinase Yes (Homo sapiens) (P07947 whole entry, looked up): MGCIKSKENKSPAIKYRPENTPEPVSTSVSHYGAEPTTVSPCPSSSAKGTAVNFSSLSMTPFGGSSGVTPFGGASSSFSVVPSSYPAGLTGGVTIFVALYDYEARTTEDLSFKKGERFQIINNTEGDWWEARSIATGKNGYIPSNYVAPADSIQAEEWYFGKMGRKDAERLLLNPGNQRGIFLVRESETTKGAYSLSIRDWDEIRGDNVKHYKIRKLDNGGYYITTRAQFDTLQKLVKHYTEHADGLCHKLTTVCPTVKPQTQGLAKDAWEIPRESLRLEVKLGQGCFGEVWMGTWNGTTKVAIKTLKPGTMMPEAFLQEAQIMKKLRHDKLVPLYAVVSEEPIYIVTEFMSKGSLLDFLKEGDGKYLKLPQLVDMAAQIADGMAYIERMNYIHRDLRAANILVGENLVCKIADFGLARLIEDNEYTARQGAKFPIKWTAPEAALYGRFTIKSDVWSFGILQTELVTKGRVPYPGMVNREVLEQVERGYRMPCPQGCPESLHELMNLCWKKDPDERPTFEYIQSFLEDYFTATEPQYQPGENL
Outline: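 ADP-Glo luminescence readout; final 4 nM Yes1, 0.1 mM ATP, 0.3 mg/mL poly(E4Y), Tris pH 7.5, MgCl2, DTT, Brij-35. 20 min compound preincubation, 60 min reaction at RT. Normalized to DMSO wells with and without enzyme.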

[5] = qHTS for small molecule inhibitors of Yes1 kinase: Counter Assay (AID 686950);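 also: no kinase present so only ADP-Glo detection of a fixed ADP amount is tested; luminescence from ADP-Glo reporting ADP in a fixed ATP and ADP mixture; 0% = DMSO wells with ATP plus ADP and -100% = ATP-only wells without ADP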
Outline: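 Enzyme-free ADP-Glo interference check: compounds were preincubated 20 min in buffer, then an ATP/ADP mix (0.08 mM ATP, 0.02 mM ADP final) was added for 60 min at room temperature before two-step ADP-Glo luminescence detection.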

[6] = qHTS Assay for Identification of Small Molecule Agonists for NFkB Signaling Pathway. (AID 624478);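 also: compounds tested together with TNF alpha at its EC50 of 10 pM; 0% is about no effect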
Outline: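 Cells carrying an NFkB response element-driven beta-lactamase gene are co-treated with compound and 10 pM TNF alpha for 5 h, and reporter activity is then read as 460 and 530 nm fluorescence.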

[7] = Cell Proliferation Assay against the TMD8 Cell Line (Caspase readout at 8 hrs) (AID 651713); also: potency is read from the fitted curve at half-maximal effect
Outline: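 Percent activity derived from Caspase-Glo signal, DMSO set to 0% and bortezomib (9.2 uM final) to 100%. TMD8 cells were exposed to compound for 8 h in RPMI with 5% FBS.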

[8] = Cell Proliferation Assay against the TMD8 Cell Line (Caspase readout at 16 hrs) (AID 651712)
Outline: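 TMD8 cells (500/well) in phenol-red-free RPMI with glutamine, 5% FBS, were exposed to compounds for 16 h at 37 °C. Caspase 3/7 activation was read by Caspase-Glo luminescence; percent activity normalised to DMSO (0%) and 9.2 uM bortezomib final (100%).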

Structure (SMILES) | Potency [1] | viability (% of control) [2] | viability, percent of control [3] | Potency [4] | outcome [5] | outcome [6] | Potency [7] | Potency [8]
CC(C)(C)c1cc(C(C)(C)C)c(NC(=O)c2c[nH]c3ccccc3c2=O)cc1O | 23.7 µM (active) | 5.21% | 5.33% | inactive | inactive | – | – | –
CC(=O)Nc1sc2c(c1-c1nc3ccccc3s1)CNC2 | – | 4.93% | 22.5% | – | inactive | inactive | 33.2 µM (active) | –
COc1cc2c(Oc3ccc4[nH]c(C)cc4c3F)ncnc2cc1OCCCN1CCCC1 | – | 1.51% | 1.27% | – | inactive | inactive | – | –
CNc1nccc(-c2cccnc2Oc2cc(C(=O)Nc3cccc(C(F)(F)F)c3)ccc2C)n1 | 13.3 µM (active) | 6.17% | 25.3% | – | inactive | inactive | inactive | –
CC(C)=CCCC(C)=CCCC(C)=CCSc1ccccc1C(=O)O | – | 100% | 85.3% | – | inactive | – | inactive | inactive

— PubChem BioAssay (NCATS)
